Assay results published in article PMC4336329 (PLoS ONE, 2015).
The campaign covered roughly 310,000 compounds. About 14,000 (4.5%) showed an effect of 50% or more. The effect is printed as a negative number. Many of the other results were omitted from the sample, so strong results are more common in it than they were.

Molecular target: human ether-à-go-go-related gene (hERG) potassium channel (human, UniProt Q12809)
Experiment: primary screen, population patch clamp on CHO cells stably expressing hERG; higher = less effect of the substance
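Note: peak tail current of the secondary pulse compared with the same well before compound.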

Sequence of human ether-à-go-go-related gene (hERG) potassium channel (Q12809 whole entry, looked up): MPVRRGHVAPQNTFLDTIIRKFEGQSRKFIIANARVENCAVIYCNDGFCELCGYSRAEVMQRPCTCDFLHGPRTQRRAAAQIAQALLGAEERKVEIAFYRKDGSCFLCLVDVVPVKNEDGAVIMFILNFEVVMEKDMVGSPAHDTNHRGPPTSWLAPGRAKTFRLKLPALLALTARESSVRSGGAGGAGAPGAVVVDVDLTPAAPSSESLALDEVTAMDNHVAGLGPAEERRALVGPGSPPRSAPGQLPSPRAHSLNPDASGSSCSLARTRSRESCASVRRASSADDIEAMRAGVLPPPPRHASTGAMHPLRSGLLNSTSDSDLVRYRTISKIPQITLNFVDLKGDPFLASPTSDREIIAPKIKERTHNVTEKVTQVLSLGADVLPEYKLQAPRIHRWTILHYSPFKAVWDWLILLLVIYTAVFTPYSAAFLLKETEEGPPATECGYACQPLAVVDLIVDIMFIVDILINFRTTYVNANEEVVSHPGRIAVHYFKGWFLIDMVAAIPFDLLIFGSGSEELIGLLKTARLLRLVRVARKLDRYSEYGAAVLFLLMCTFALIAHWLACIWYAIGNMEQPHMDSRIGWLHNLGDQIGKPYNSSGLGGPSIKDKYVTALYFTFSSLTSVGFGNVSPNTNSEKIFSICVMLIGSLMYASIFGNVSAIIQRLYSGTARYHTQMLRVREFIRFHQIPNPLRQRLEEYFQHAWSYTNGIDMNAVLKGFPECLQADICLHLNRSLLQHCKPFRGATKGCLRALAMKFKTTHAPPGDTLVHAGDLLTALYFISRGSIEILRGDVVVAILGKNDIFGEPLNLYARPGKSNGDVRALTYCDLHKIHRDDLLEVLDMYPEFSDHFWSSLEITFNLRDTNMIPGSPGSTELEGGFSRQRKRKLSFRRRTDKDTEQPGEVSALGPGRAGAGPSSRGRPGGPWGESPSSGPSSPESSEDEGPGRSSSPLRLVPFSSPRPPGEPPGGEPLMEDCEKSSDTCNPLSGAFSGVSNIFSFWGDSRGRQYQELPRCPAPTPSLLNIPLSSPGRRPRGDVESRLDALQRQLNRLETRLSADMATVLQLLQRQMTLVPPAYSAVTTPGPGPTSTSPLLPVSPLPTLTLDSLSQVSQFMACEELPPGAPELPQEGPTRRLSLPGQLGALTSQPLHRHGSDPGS

Row | Compound | hERG current change (%, negative = inhibition) at 10uM [%]
1 | CCN1CCCC1CNC(=O)C(=O)NC1CC1 (centres unmarked) | 10.3
2 | Cc1oc(-c2ccc(Cl)cc2)nc1CN1CCCC(C(=O)N2CCN(C(=O)c3ccco3)CC2)C1 (centres unmarked) | -89.5
3 | Nc1sc(-c2ccccc2)n[n+]1Cc1cccc2cccnc12.[Br-] | -66.7
4 | COc1ccc(Nc2c3c(nc4ccccc24)CCC3)c(OC)c1 | -64.7
5 | COCCn1c(SCC(=O)N2CCCc3ccccc32)nc2ccccc2c1=O | -72.6
6 | Cn1cc([C@@H]2C[C@H]3CN(C4CCCC4)C(=O)[C@]34CCCN24)c(-c2ccccc2)n1 | -18.5
7 | C=CCn1cc(C(=O)OCC)c(=O)c2ccc(F)cc21 | 5.56
8 | Br.CCOc1ccccc1OCC(=O)NN1Cc2ccccc2C1=N | -73.5
9 | COc1cc(/C=N\NC(=O)c2cccnc2)ccc1OC(=O)c1ccccc1Cl | -7.3
10 | O=C(CN1C2CCCC1CC(NC(=O)c1ccccc1)C2)Nc1ccccc1 (centres unmarked) | -50.7
11 | CCN(CC)CCn1c(C)nc2ccccc21.Cl | -9.07
12 | Cc1ccc(C(=O)N/C(=C\c2ccc(-c3cccc([N+](=O)[O-])c3)o2)C(=O)NC(C)(C)C)cc1 | 1.94
13 | Cc1cc(N/N=C/c2ccccc2O)nc(N2CCOCC2)n1 | 6.96
14 | O=C1CCCc2c1cc(C(=O)NCc1ccco1)c(=O)n2-c1ccccc1 | -10.3
15 | COC(=O)C1=C(C)N=C2SCCC(=O)N2C1/C=C/c1ccccc1 (centres unmarked) | -16.8
16 | CC(C)CN(C(=O)CSc1nnnn1C)C1CCS(=O)(=O)C1 (centres unmarked) | 26
17 | COc1cc(Cl)c(CC(=O)c2c[nH]c3ccccc23)cc1OC | 15.9
18 | CCOc1ccccc1N1CCN(C(=O)NCc2ccc(F)cc2)CC1 | -9.29
19 | Cc1ccc(-c2cn(CCN)c(-c3ccc(Cl)nc3)n2)cc1 | -21.7
20 | COC(=O)c1ccc2c(c1)C(C)(C)C(/C=C/c1ccc(O)cc1)=[N+]2C.[I-] | -70.9
21 | Cc1ccc(N2C(=O)CC(N3CCN(c4ccccn4)CC3)C2=O)cc1 (centres unmarked) | -6.04
22 | CC(=O)n1cc([C@@H]2C=C(C(=O)N3CCOCC3)O[C@H](OCc3ccc(CO)cc3)C2)c2ccccc21 | -74.8
23 | CCOC(=O)C1CCN(Cc2nc(-c3ccc(OC)c(OC)c3)no2)CC1 | 2.83
24 | O=[N+]([O-])c1cccc(CN2CCCCCC2)c1 | 5.75
25 | CC(=O)NCCC(=O)Nc1cc(S(=O)(=O)N2CCOCC2)ccc1Oc1ccccc1 | -8.45
26 | COc1ccccc1N(Cc1ccccc1)S(=O)(=O)c1cccc(C(=O)Nc2ccccn2)c1 | 10.5
27 | CCN(C(=O)COC(=O)C1CCN(S(=O)(=O)c2ccc(C)c(C)c2)CC1)C1CCCCC1 | -10.4

Row | Compound | hERG current change (%, negative = inhibition) at 10uM [%]
28 | CC(Oc1ccc(Cl)cc1Cl)C(=O)Nc1ncccn1 (centres unmarked) | -2.67
29 | Nc1c2c(nc3ccccc13)CSCC2 | -57.3
30 | COc1ccccc1NC(=O)CSC1=NCCN1.Cl | 36.3
31 | c1ccc2cc(OCCN3CCCC3)ccc2c1 | -33.1
32 | CCOCCCNCc1ccc(OCc2ccccc2Cl)cc1 | -46.9
33 | Cl.O=C(NN1CCN(Cc2ccccc2Cl)CC1)c1ccc(Cl)cc1 | -10.6
34 | CC(=O)Oc1cccc(N2C(=O)C3C4C=CC(CC4)C3C2=O)c1 (centres unmarked) | 16.1
35 | CC(C)Oc1ccc(C(CC(=O)N(C)CCC#N)c2ccc(F)cc2)cc1 (centres unmarked) | -59.2
36 | O=C(c1ccc2nc(N3CCOCC3)sc2c1)N1CCCC1 | -10.8
37 | O=C(COc1ccccc1)OCc1cc(-c2ccco2)on1 | 5.99
38 | CCn1c(CN2CCN(CCO)CC2)nc2ccccc21 | 5.04
39 | O=C(COC(=O)c1cccnc1Cl)Nc1cc(S(=O)(=O)N2CCCCC2)ccc1Cl | -18.9
40 | COc1ccc(OC)c(N=c2oc3cc(O)ccc3cc2C(N)=O)c1 | 3.97
41 | COc1cc(C(C(=O)NC(C)(C)C)N(Cc2ccccc2)C(=O)c2cnccn2)cc(OC)c1OC (centres unmarked) | 5.8
42 | O=C(c1ccc(Cl)cc1)C1CCCN(Cc2cccn2-c2cccnc2)C1 (centres unmarked) | -42
43 | CCOc1ccc(NC(=O)NCCN2CCN(c3ccccc3F)CC2)cc1 | -62.3
44 | COC(=O)c1ccc(C2c3[nH]c4ccccc4c3C[C@H]3C(=O)N(C4CCN(Cc5ccccc5)CC4)CC(=O)N23)cc1 (some centres unmarked) | -10
45 | CC(=O)n1cc([C@@H]2C=C(C(=O)N3CCOCC3)O[C@H](OCCCCO)C2)c2ccccc21 | -51.6
46 | CCCC(=O)NC(c1ccc(Cl)cc1Cl)c1ccc2cccnc2c1O (centres unmarked) | 0.094
47 | Fc1ccc(NC(=S)NC2CC3CCCC(C2)N3Cc2cccs2)cc1 (centres unmarked) | -59.5
48 | CCN(CC(=O)Nc1ccc2c(c1)OCCO2)Cc1cc(=O)n2ccsc2n1 | 3.88
49 | COc1cc(C)c(C(=O)Oc2cc(C)c(C(=O)O)c(O)c2)c(O)c1 | 11.5
50 | COc1ccc(-c2nn(CCC#N)cc2C(=O)Nc2ccccc2Br)cc1[N+](=O)[O-] | -39.6
51 | Cn1c2c(c(=O)c3ccccc31)CCC(C)(C)O2 | -3.57
52 | Clc1ccc(-c2ncc3ccccn23)cc1 | -4.95
53 | N=c1n(-c2ccccc2)c(O)cc(=O)n1-c1ccccc1 | -6.28
